Compound activity: PubChem, National Center for Advancing Translational Sciences (NCATS)
Shown are actives, neighbours in structure and some others; about 10% of the full set was active somewhere.
JMJD2A Tudor inh: JMJD2A Tudor domain (human) inhibition | AlphaScreen JMJD2A-Tudor / H3K4me3 peptide binding | Potency, µM (top dose mostly 114 µM), without a hit: top-dose activity change, negative = inhibition, hits mostly inhibitors | 390,000 tested, 4.4% active | AID 504339; also: potency is read from the fitted curve at half-maximal effect; % is scaled to controls: 0 for no effect and ±100 for the full control effect; nearly all actives have a fitted effect of over 50% in size
BAZ2B block: inhibitors of human BAZ2B bromodomain; Q9UIF8; AlphaScreen BAZ2B-H3K14Ac peptide displacement; Potency, µM (highest dose often 114 µM), for the others: at the highest dose activity change, negative = inhibition, hits mostly inhibitors; 360,000 tested, 4.4% active; AID 504333; also: potency is read from the fitted curve at half-maximal effect; % is scaled to controls: 0 for no effect and ±100 for the full control effect; nearly all actives have a fitted effect of over 60% in size
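Complex of BAZ2B and biotin-H3K14Ac (50 nM apiece) forms over 30 min at RT, then faces library compounds up to 110 uM for another 30 min; AlphaScreen beads added, 20 min dark incubation, luminescence read.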
HP1b chromo inh: inhibitors of HP1-beta chromodomain binding to methylated histone tails; 390,000 tested, 0.56% active; P83916; Potency, µM (highest dose often 114 µM), for inactives: at the highest dose activity change, negative = inhibition, hits mostly inhibitors; AlphaScreen HP1-beta / biotin-H3K9me3 peptide binding; AID 540317; also: potency is read from the fitted curve at half-maximal effect; nearly all actives have a fitted effect of over 70% in size
Target sequence (P83916 whole entry, looked up): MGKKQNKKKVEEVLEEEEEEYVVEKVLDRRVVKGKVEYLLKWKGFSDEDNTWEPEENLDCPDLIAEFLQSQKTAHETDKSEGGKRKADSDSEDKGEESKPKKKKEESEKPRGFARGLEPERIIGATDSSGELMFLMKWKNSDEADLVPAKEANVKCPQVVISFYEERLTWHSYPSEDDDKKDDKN
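HP1-beta protein (50 nM final) preincubated 30 min at room temperature with biotinylated H3(1-18)K9me3 peptide (50 nM) in PBS pH 7.4, 0.01% Tween-20, then compound added for 30 min. AlphaScreen streptavidin donor/nickel chelate acceptor beads (10 ug/mL final), 30 min dark, luminescence read.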
CtBP-E1A blk: inhibitors of CtBP/E1A interaction; AlphaScreen GST-E1A/His-CtBP binding, 1536-well; hits give low values; activity change, % (test concentration not listed); 340,000 tested, 0.49% active; in the data active = activity change below about -65%; inconclusive = mostly about -30% to -63%; also: % is scaled to controls: 0 for no effect and ±100 for the full control effect
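Homogeneous bead-based format: GST-tagged E1A captured on glutathione donor beads, His-tagged CtBP on nickel acceptor beads; compounds precede bead addition by 2 h at 37 °C.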
Six1-Eya2 blk: Six1/Eya2 interaction inhibition; 360,000 tested, 0.56% active; AlphaScreen GST-Six1/His-Eya2 binding, biochemical; hits give low values; AID 651725; activity change, % (test concentration not listed); in the data active = activity change below about -65%; inconclusive = mostly about -30% to -63%; also: % is scaled to controls: 0 for no effect and ±100 for the full control effect
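Six1/Eya2 binding was read as AlphaScreen signal after compounds were pinned into GST-Six1 plus His-tagged Eya2 (5X stock 250/500 nM) in pH 8.0 Tris/NaCl/TCEP buffer, beads added, then incubated 1 h, 37 C, dark.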
G9a inh: blocks human histone lysine methyltransferase G9a. G9a H3K9 monomethylation, AlphaScreen, 2 h. Potency, µM (highest dose often 102 µM), for the others: at the highest dose activity, negative = inhibition, usual class: inhibitors. 350,000 tested, 8.8% active; also: potency is read from the fitted curve at half-maximal effect; % is scaled to controls: 0 for no effect and ±100 for the full control effect; nearly all actives have a fitted effect of over 75% in size
Target sequence (Q96KQ7 913-1193 limits assumed): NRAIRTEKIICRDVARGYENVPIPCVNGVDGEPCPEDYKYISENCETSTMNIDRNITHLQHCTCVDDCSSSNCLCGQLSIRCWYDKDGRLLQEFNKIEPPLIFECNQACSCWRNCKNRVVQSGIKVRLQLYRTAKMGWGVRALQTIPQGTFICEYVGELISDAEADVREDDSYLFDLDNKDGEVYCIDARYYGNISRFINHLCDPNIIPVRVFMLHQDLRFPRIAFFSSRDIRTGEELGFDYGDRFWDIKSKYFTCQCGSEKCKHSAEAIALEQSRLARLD
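Readings reflect AlphaScreen signal from monomethyl-H3K9 antibody detection. HMT at 20 nM; substrate b-H3K9 500 nM; cofactor SAM 20 uM; 2 h RT reaction; compounds tested as titrations in qHTS with 15 min preincubation.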
Starred values were filed as active, the others as inactive; ? = inconclusive; / = no result given; ! = not active in a repeat; [ ] = another dose, or the depositor's remark. Unless noted, calls follow the shape of the dose curve; as a rule, active = well fitted inhibition curve with a large enough effect; inconclusive = small, poorly fitted or top-dose-only effect; inactive = no such curve, though single readings can be large or run the other way.

SMILES	JMJD2A Tudor inh	BAZ2B block	HP1b chromo inh	CtBP-E1A blk	Six1-Eya2 blk	G9a inh
COc1ccc(C(=O)Oc2c(OC)cc(C(=S)N3CCOCC3)cc2OC)cc1OC	?	-12.3%	?	/	12.2	-9.0%[0.501 µM]
COc1cc(OC)c(NC(=O)C(C)n2c(=O)cc(-c3ccccc3)c3c(C)nn(C)c32)cc1Cl (configuration not stated)	-30.0%	?	-5.1%	/	/	1.5%[59 µM]
CCOC(=O)N1CCc2c(sc(NCc3sccc3C)c2C(=O)Nc2ccc(OC)cc2OC)C1	?	?	-2.3%	/	/	3.55µM*
COc1ccc(NC(c2ccc(F)cc2)c2nnc(-c3ccccc3Cl)o2)cc1Cl (configuration not stated)	-30.5%	?	2.5%	/	/	?
Cc1ccc(-n2c(Cc3cccn3C)nnc2SCC(=O)Nc2nnc(C)s2)cc1	-33.3%	-30.4%	-6.6%	?	?	-7.5%[2.33 µM]
CCOc1ccc(Nc2nc(Cc3nnc(SCC(=O)NC4CCCCC4)n3C)cs2)cc1	56.2µM*	50.1µM*	-0.7%	-7.9	-5.3	-7.9%[12.7 µM]
CCCc1nnc(NC(=O)COc2ccc3c(c2)OCO3)s1	-11.5%	-17.0%	-2.3%	-2.0	-2.7	4.7%
CN(C)c1ccc(NC(=O)C(=O)C2C(=O)Nc3ccccc32)cc1 (configuration not stated)	-24.6%	-14.7%	21.2%	-20.0	4.5	56.2µM*
CC(C)c1ccc(NC(=O)c2cc3c(s2)-c2ccccc2SC3)cc1	28.9%	11.6%	57.7%	/	/	31.8%[59 µM]
COCCN1CN(S(=O)(=O)c2cccc(Cl)c2)c2nc3ccccc3nc21	-34.5%	-33.2%	-6.6%	-8.8	-3.3	44.7µM*
COc1ccccc1-c1nnc(SC/C(O)=C(\C#N)c2nc3ccccc3[nH]2)n1C1CCCCC1	89.1µM*	-8.4%	?	-8.9	-6.2	31.6µM*
Cn1c(SCC(=O)c2ccc3c(c2)Cc2ccccc2-3)nnc1-c1ccccc1	-11.6%[11.4 µM]	?	28.5%	-3.8	4.9	35.5µM*
Cn1c(=O)c2c(-c3ccc(Cl)cc3)ccnc2n(C)c1=O	-17.9%	-10.0%	28.6%	/	/	14.0%[59 µM]
Cc1cc2oc(C(=O)Nc3ccc(S(=O)(=O)Nc4ncccn4)cc3)cc(=O)c2cc1C	-13.5%	-10.4%	-3.0%	/	/	-16.7%[59 µM]
CCOc1ccc(CN(CCC#N)C(=S)NC(=O)c2ccccc2)cc1	-24.5%	-36.9%	36.5%	/	2.6	1.41µM*
Oc1ccc(-c2csc(-c3cccnc3)n2)cc1O	7.08µM*	44.7µM*	79.4µM*	-13.1	-8.9	/
O=C(/C=C/c1ccco1)NCc1ccccn1	2.1%	-10.2%	31.2%	/	-2.7	35.5µM*
O=C(NCC1CCCCC1)c1ccc(F)c(S(=O)(=O)N2CCOCC2)c1	-13.2%	4.9%	27.8%	-0.4	5.6	-2.5%[2.33 µM]
Cc1ccc(OCC(=O)NNC(=S)NC(=O)c2cccs2)c(C)c1	-23.3%	0.8%	42.7%	0.0	21.5	/
CC(C)C[C@@H](NC(=O)[C@H](Cc1ccccc1)NC(=O)c1cnccn1)B(O)O	/	/	/	/	/	-37.7%[2.33 µM]
Cc1ccc(-n2c(C)cc(C(=O)CN3CCOCC3)c2C)cc1C	-35.0%	-33.3%	9.3%	/	-7.4	-32.8%
O=C1c2cccc(Sc3ccccc3)c2C(=O)c2c(Sc3ccccc3)cccc21	3.16µM*	15.8µM*	7.94µM*	?	?	1µM*
O=C(Nc1ccc(N2CCCC2)c(Cl)c1)c1cccnc1	-31.2%	4.8%	1.5%	-16.4	-22.8	8.91µM*
COCCn1c(=N)c(C(=O)NC(C)c2ccccc2)cc2c(=O)n3cc(C)ccc3nc21 (configuration not stated)	12.8%	-0.6%	35.4%	/	/	5.4%[59 µM]
CCN(CC)CCN1C(=O)/C(=C\c2ccc(Cl)c([N+](=O)[O-])c2)SC1=Nc1ccc(OC)cc1	17.8µM*	10µM*	11.2µM*	-20.6	-15.7	11.2µM*
SMILES	JMJD2A Tudor inh	BAZ2B block	HP1b chromo inh	CtBP-E1A blk	Six1-Eya2 blk	G9a inh
CCCCNc1c(-c2ccc(SC(C)CC)cc2)nc2cnccn12 (configuration not stated)	56.2µM*	/	23.6%	-7.7	31.4	/
COc1cccc(CN2C(=O)c3ccccc3Sc3ccc(C(=O)NCc4ccccc4)cc32)c1	-5.7%	/	27.5%	/	/	-0.7%[59 µM]
Cc1oc(-c2ccc(Cl)cc2)nc1CS(=O)CC(=O)NCc1ccc(Cl)cc1 (configuration not stated)	-4.7%	-21.6%	50.4%	/	/	-30.0%[59 µM]
COc1ccc(NC(=O)CN2CCN(S(=O)(=O)c3cccs3)CC2)cc1Cl	-10.4%	-1.2%	62.0%	14.8	-3.2	7.3%[12.7 µM]
Cc1c(C(=O)NC2CCS(=O)(=O)C2)oc2ccccc12 (configuration not stated)	-2.5%	23.5%	51.1%	0.0	-17.2	44.7µM*
COc1ccc(C(=O)CN2CCN(c3ccc(F)cc3)CC2)cc1	-18.1%	?	25.4%	/	-0.3	/
CC1CCCN(C(=O)C2CCN(CCCc3ccccc3)CC2)C1 (configuration not stated)	3.55µM*	?	?	-0.3	-1.0	15.8µM*
Cc1ccc2nc(NNC(=O)c3ccc4c(c3)OCCO4)sc2c1	?	?	33.6%	-17.4	0.5	11.2µM*
Cc1nnc(SCC2=C(C(=O)O)N3C(=O)C(NC(=O)Cn4ncc(Cl)c4C)C3SC2)s1 (configuration not stated)	?	?	13.7%	6.8	-14.0	28.2µM*
O=C1NC(Cc2ccccc2)C(=O)N1Cc1cc([N+](=O)[O-])cc2c1OCOC2 (configuration not stated)	-6.7%	79.4µM*	27.3%	0.1	-5.7	3.0%
Cc1c(C(=O)NNS(=O)(=O)c2ccccc2)sc(=S)n1C	8.91µM*	?	34.1%	-3.1	-5.5	29.8%[59 µM]
CC1CCc2[nH]c3ccc(C(=O)N(C)CC(=O)Nc4ccccc4C(F)(F)F)cc3c2C1 (configuration not stated)	50.1µM*	50.1µM*	-27.8%	-1.7	-6.6	16.6%[2.33 µM]
CC(=O)c1cc2c(cc1N/C(=N/S(=O)(=O)c1ccc(Cl)cc1)c1ccc(F)cc1)OCO2	-12.3%	-24.6%	11.0%	/	/	3.4%[59 µM]
COc1ccc(NC(=O)N(Cc2nnc3n2CCCCC3)c2ccc(OC)c(Cl)c2)cc1	2.9%	1.1%	23.2%[57 µM]	/	/	-33.7%[59 µM]
O=[N+]([O-])c1nn(-c2ccc(Cl)cc2)n(O)c1=NCc1ccncc1	-26.0%	?	21.3%	-0.9	-4.8	39.8µM*
CCc1cccc(OCCCn2ccnc2)c1	12.6µM*	31.6µM*	50.1µM*	5.8	0.3	15.8µM*
O=[N+]([O-])c1cc(CN2CCOCC2)c2cccnc2c1O	7.94µM*	3.16µM*	23.5%	-4.4	-87.6*	?
O=C1C=C(Nc2ccc(O)cc2)C(=O)c2ccccc21	?	28.2µM*	-8.6%	-30.0	?	/
CCc1nn2c(=O)cc(COc3ccc(/C=C4\C(=N)N5N=C(C)SC5=NC4=O)cc3)nc2s1	56.2µM*	50.1µM*	15.2%	/	-19.0	-12.7%[59 µM]
